PubChem BioAssay (Tox21)
Inconclusive results are not listed. Values without a mark were called inactive. Calls of active or inactive are those of the source. Calls follow the shape of the dose curve; as a rule, active = well fitted cell-killing curve with a large enough effect in the repeat runs; inconclusive = weak or mixed curves, or effect the other way; inactive = flat fitted curve, though single readings scatter.

Test: cAMP Responsive Elements (CRE) small molecule agonists, cell-based qHTS assay: qHTS cell viability counter screen (AID 2060914); also: nearly all actives have a fitted effect of over 50% in size
Details: CRE-bla HEK293T viability, CellTiter-Glo luminescence, 5 h; series mostly up to 92.4 µM; activity change, negative = cytotoxicity: at the top concentration
How it was run: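 CRE-bla HEK293T cells in 10% dialyzed FBS medium were exposed to compounds for 3 h at 37C after 18 h plating. CellTiter-Glo was then added in the same wells, and luminescence was read after 30 min at room temperature.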
% is scaled to controls: 0 for no effect and ±100 for the full control effect.

SMILES | activity change, negative = cytotoxicity | Potency
CCOP(=S)(OCC)SCS(=O)(=O)CC | -5.37% | –
CN(C)CCc1ccc(O)cc1 | -5.95% [at 42.5 µM] | –
C#CCOS(=O)OC1CCCCC1Oc1ccc(C(C)(C)C)cc1 (stereo not given) | – | inactive
O=S1OC[C@@H]2[C@H](CO1)[C@]1(Cl)C(Cl)=C(Cl)[C@@]2(Cl)C1(Cl)Cl (stereo not given in full) | -21.1% | –
Nc1ccc(-c2ccccc2)cc1 | – | inactive
CCOC(=O)C1(c2ccccc2)CCN(CCc2ccc(N)cc2)CC1 | 3.88% [at 42.5 µM] | –
c1ccc2c(c1)Sc1ccccc1N2CC1CN2CCC1CC2 (stereo not given) | -9.6% [at 42.5 µM] | –
COc1ccc(C(=O)N2CCCC2=O)cc1 | 0.0126% [at 42.5 µM] | –
CC(C)COP(=O)(OCC(C)C)OCC(C)C | -3.66% | –
OC[C@@H](O)[C@H]1O[C@@H]2O[C@H](C(Cl)(Cl)Cl)O[C@@H]2[C@H]1O | – | inactive
CC(C)CC(N(C)C)C1(c2ccc(Cl)cc2)CCC1 (stereo not given) | -11.7% [at 42.5 µM] | –
C=CCC1=C(C)[C@@H](OC(=O)[C@@H]2[C@@H](C=C(C)C)C2(C)C)CC1=O | -13.2% | –
Cc1cnc[nH]1 | 12.4% | –
CC(c1ccc(O)cc1)(c1ccc(O)cc1)c1ccc(O)cc1 | 14.8% | –
CCOP(=S)(NC(C)C)Oc1ccccc1C(=O)OC(C)C (stereo not given) | -16.8% | –
O=Cc1ccco1 | – | inactive
CC(C)(C)C(O)/C(=C\c1ccc(Cl)cc1Cl)n1cncn1 (stereo not given) | -18% | –
CCOP(=O)(OCC)O/C(=C/Cl)c1ccc(Cl)cc1Cl | -2.17% | –
N#Cc1cc(Br)c(O)c(Br)c1 | -9.16% | –
O=NN1CCCCCCC1 | – | inactive

SMILES | activity change, negative = cytotoxicity | Potency
CC(C)=CCOc1c2occc2cc2ccc(=O)oc12 | -5.24% [at 42.5 µM] | –
COc1nn(C(=O)NS(=O)(=O)c2ccccc2OC(F)(F)F)c(=O)n1C | -7.83% | –
Cl/C=C\Cl | -5.83% | –
ClCc1ccccc1CCl | 0.538% | –
C[C@@H](Oc1ccc(Cl)cc1Cl)C(=O)O | -0.763% | –
CCC(OC(C)=O)C(CC(C)NC)(c1ccccc1)c1ccccc1 (stereo not given) | -0.873% | –
O=S1(=O)OCC2C(CO1)C1(Cl)C(Cl)=C(Cl)C2(Cl)C1(Cl)Cl (stereo not given) | -17.9% | –
Nc1ccc(Oc2ccc(N)cc2)cc1 | – | inactive
O=C(N[C@H](c1ccccc1)[C@@H]1CN2CCC1CC2)c1c(Cl)ccc(C(F)(F)F)c1Cl | 12.8% | –
N#CSCSC#N | – | inactive
CCCCc1ccc(O)cc1 | -9.01% | –
CC(C)(C)c1cc(O)ccc1O | – | inactive
CN(C)C(=O)Oc1cc(OC(=O)N(C)C)cc(C(O)CNC(C)(C)C)c1 (stereo not given) | 5.01% [at 42.5 µM] | –
Cc1ccn2nc(S(=O)(=O)Nc3c(F)cccc3F)nc2n1 | 4.77% | –
CC1COC(Cn2cncn2)(c2ccc(Oc3ccc(Cl)cc3)cc2Cl)O1 (stereo not given) | -16.9% | –
O=C(NCc1cccnc1)Nc1ccc([N+](=O)[O-])cc1 | -3.38% | –
Nc1nc(N)c(N)c(N)n1 | -0.697% | –
CC1(C)CCC(Cc2ccc(Cl)cc2)C1(O)Cn1cncn1 (stereo not given) | -16.4% | –
CC(Cl)(Cl)C(=O)O | – | inactive
O=Cc1ccc2c(c1)OCO2 | -6.39% | –
